Tested on: LIMK1
Conditions: concentration: 1 μM, replicates: in singlicate; n = 1
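Also: KINOMEscan kinase panel screen.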

Compound	%Inh [%]
Cc1c(Cn2c3ccccc3n3c(=O)cc(N4CCOCC4)nc23)cccc1C(F)(F)F [GSK2306394]	0
Fc1ccc(-c2nc[nH]c2-c2ccncc2)cc1 [SB-217360]	0
COc1cccc(CNC(=O)NC2CCN(c3ccnc(Nc4ccc(F)cc4)n3)C2)c1 (stereo not shown) [GSK1379723]	3
Cc1ccccc1-c1cc(-c2c[nH]nc2-c2ccccn2)ccn1 [GW680061]	0
COC(=O)C(NC(=O)NC1CCN(c2ccnc(Nc3ccc(F)cc3)n2)C1)c1ccccc1 (stereo not shown) [GSK1379712]	17
O=C1NC(=O)C(c2ccc(Cl)cc2)=C1Nc1ccc(O)cc1 [SB-340867]	11
COc1cc2ncnc(Nc3cccc(Br)c3)c2cc1OC.Cl [GI230329]	0
COC(=O)c1cccc(NC(=O)NC2CCN(c3ccnc(Nc4ccc(F)cc4)n3)C2)c1 (stereo not shown) [GSK1379725]	0
COc1ccc2cc(-c3nc(-c4ccccc4C(C)C)[nH]c3-c3ccncc3)ccc2c1 [SB-660566]	8
CC(=O)c1c(C)c2cnc(Nc3ccc(N4CCNCC4)cn3)nc2n(C2CCCC2)c1=O	0
CCc1ccc(-c2ccc3c(c2)-c2n[nH]cc2S(=O)(=O)N3C)cc1	0
CC(=O)c1c(C)c2cnc(Nc3ccn(C)n3)nc2n(C2CCCC2)c1=O	23
CC(C)c1cc(-c2ccc3c(N)n[nH]c3c2)nc(N)n1 [GSK2250882]	0
COc1ccc(Nc2nccc(N3CCC(NC(=O)C(C)c4ccc(Cl)cc4)CC3)n2)cc1 (stereo not shown) [GSK1379812]	2
Cc1ccc(NC(=O)c2ccc(Cl)cc2)cc1-c1ccc(C(=O)Nc2ccncc2)cc1 [GSK1398467]	0
Cl.Cl.Cl.N#Cc1ccc(CCNc2nccc(-c3cccc(CN4CCNCC4)c3)n2)cc1 [GSK2137462]	18
CCCCc1nn2ncccc2c1-c1ccnc(NC2CC2)n1 [GW684374]	33
COc1cccc(NC(=O)Nc2ccc(C)c(-c3ccc(C(=O)Nc4ccncc4)cc3)c2)c1 [GSK1398474]	11
Cc1ccc(-c2nc(Nc3ccncc3)c3ccccc3n2)s1 [GSK189015]	31

Compound	%Inh [%]
CS(=O)(=O)CCNCc1nc(-c2ccc3ncnc(Nc4ccc(OCc5ccccc5)c(Cl)c4)c3c2)cs1.Cl [GW582764]	0
COC(=O)c1cccc(NC(=O)NC2CCN(c3ccnc(Nc4ccc(OC)cc4)n3)C2)c1 (stereo not shown) [GSK1379746]	0
CC[C@@H]1CO[C@H](C(=O)Nc2ccccc2)CN1c1cc(-c2ccc3c(N)n[nH]c3c2)nc(NC)n1 [GSK2376236]	1
CS(=O)(=O)Cc1ccc(Nc2nccc(-c3c(-c4cccc(NC(=O)C5CCCCC5)c4)nn4ncccc34)n2)cc1 [GSK350559]	22
CSc1ccc(-c2nc3n(c2-c2ccncc2)CCC3)cc1 [SKF-105561]	0
Cc1cnc(N)c(/C=C/c2cncc(C(=O)NCCc3ccc(Cl)cc3Cl)c2)c1.Cl [GSK190937]	0
CNC(=O)c1ccc(C)c(-n2c(C)cc(OCc3ccc(F)cc3F)c(Br)c2=O)c1	0
CCn1c(-c2c(N)noc2C)nc2cnccc21 [SB-737856]	3
O=c1cc(N2CCOCC2)nc2n(Cc3ccccc3F)ccn12 [GSK2297428]	0
Fc1ccc(-c2nc3n(c2-c2ccncc2)CCS3)cc1 [GI98581]	0
Fc1ccc(-c2nn3cccc(F)c3c2-c2ccncc2)cc1 [GW475620]	0
COc1ccc(CSc2nnc(-c3ccc4nccn4c3)o2)cc1C(F)(F)F	0
CC(C)c1ccc(O)cc1Nc1ccnc2ccc(C(F)(F)F)cc12 [GW482059]	0
Cc1ccc(NC(=O)Nc2ccccc2F)cc1-c1ccc(C(=O)Nc2ccncc2)cc1 [GSK1398477]	36
Cc1ccc(NC(=O)Nc2ccc(Cl)cc2)cc1-c1ccc(C(=O)Nc2ccncc2)cc1 [GSK1398472]	28
Cc1c(Cn2c(C)c(C)n3c(=O)cc(N4CCOCC4)nc23)cccc1C(F)(F)F [GSK2328680]	8
O=C(Nc1n[nH]c2nc(-c3cccs3)c(Br)cc12)C1CC1 [SB-735297]	26
Cc1cccc2c(-c3ccncn3)c(-c3ccc(F)cc3)nn12 [GW515532]	0
